# Results taken from PubChem BioAssay AID1739 (National Center for Advancing Translational Sciences (NCATS), 2009).
# Results filed as inconclusive are left out. A number with no mark means an inactive call. Activity calls are given as the source filed them. The call rests on the fitted dose curve; in most records, active means well fitted inhibition curve with a large enough effect; inconclusive means small, poorly fitted or top-dose-only effect; inactive means flat fitted curve, though single readings scatter.
# Assay: Counterscreen Assay for Enhancers of SMN2 Splice Variant Expression: Modulation of SMN1 Expression
# Conditions: HEK293 SMN1-luciferase reporter, luminescence, 30-36 h; series mostly up to 22.8 µM; activity change, negative = inhibition: at the top concentration
# Excerpt: NIH Chemical Genomics Center [NCGC] NIH Molecular Libraries Probe Production centers Network [MLPCN] MLPCN Grant: R03 MH084179-01 Assay Submitter (PI): Elliot Androphy NCGC Assay Overview: Spinal muscular atrophy (SMA) is caused by insufficient levels of the survival motor neuron protein SMN. The SMN locus on chromosome 5q13 contains two inverted copies of SMN called SMN1 and SMN2 which are 99% identical at the amino acid level. SMN1 is a fully functional protein and SMN2 skips exon 7 90% of the time. Skipping of exon 7 produces non-functional protein product. 10% of the SMN2 protein includes exon 7 and is fully functional. In the SMA disease state, mutations in the SMN1 locus are the cause of the disease state. Because only 10% of SMN2 is of the fully functional form, it is not sufficient to overcome the deficiency produced by the loss of the SMN1 product. A therapy that either increase the amount of SMN2 product made or to increase the inclusion of exon 7 has been proposed for the treatment of SMA. We have designed an assay to identify small molecules that can increase the amount of functional SMN2 product by appending a luciferase reporter gene after the native SMN2 gene, such that inclusion of exon 7 in the expressed product places the luciferase sequence in frame, thus generating functional luciferase enzyme. As a counterscreen for nonspecific modulators of expression, we have run compounds through a similar assay that measures expression of an SMN1-luciferase chimera.
# NCGC Assay Protocol Summary: This screen utilizes a luciferase reporter gene assay, combining the promoter with the major portion of the native SMN1 cDNA (exons 1 -7, intron 8 , exon 8 fused to luciferase) stably expressed in HEK293 cells. Compounds that increase luciferase signal presumably enhance expression of the functional SMN1 splice variant. Passaging media contained DMEM w/ glutamax (+phenol red) 10% FCS, 1x pen/strep, 200 ug/ml hygro, 1x sodium pyruvate. Assay media contained DMEM w/ glutamax (-phenol red) 10% FCS, 1x pen strep, 1x pyruvate Sequence, Parameter, Value, Description (1) Cells, 5 uL, 2000 cells/well, 1536 TC treated White solid bottom plate (2) Time, 10-12 hours, 37C 5% CO2 (3) Compound, 23 nl, MLSMR Library (4) Control Compound, 23 nL, Sodium butyrate st 4.5mM (final) conc (5) Time, 30-36 hours, 37C 5% CO2 (6) Reagent, 3 ul, One Glo (TM) from Promega (7) Time, 5-15 minutes, Room temp (8) Detector, Viewlux: luminescent read, 60 second integration, high speed 2x binning Keywords: Spinal muscular atrophy, SMA, SMN2, high throughput screening, MLSMR, MLPCN, NIH Roadmap, qHTS and NCGC
Structure (SMILES),"activity change, negative = inhibition",Potency
O=C1CCC(C(=O)Nc2cccc3ccccc23)N1 (stereo not given),-6.36% [at 46.1 µM],
FC(F)(F)c1cccc(-c2nnc(-c3ccccc3)c(N3CCOCC3)n2)c1,-12.7%,
COc1ccc(-c2csc(N3CCC(C(N)=O)(N4CCCCC4)CC3)n2)cc1,-14.5%,
Clc1ccc(-c2nnc(-c3ccc(Br)cc3)c(N3CCSCC3)n2)cc1,-12%,
CC(C)(C)n1nnnc1C(c1ccc2ncccc2c1)N1CCSCC1 (stereo not given),26.6% [at 46.1 µM],
OCCCNc1nc(-c2ccc(Br)cc2)nnc1-c1ccc(Cl)cc1,-28.5%,
Clc1ccc(-c2nnc(-c3ccccc3)nc2-c2c[nH]c3ccccc23)cc1,-2.01%,
CCCCOC(C)n1cc(F)c(=O)[nH]c1=O (stereo not given),10.5%,
Cc1ccc(-c2nnc(-c3ccccc3)c(N3CCOCC3)n2)cc1,5.25%,
CC1CN(c2nc(-c3ccc(Br)cc3)nnc2-c2ccccc2)CC(C)N1 (stereo not given),-26.8%,
Cc1ccc(C2c3c(oc4ccccc4c3=O)C(=O)N2CCCN2CCOCC2)o1 (stereo not given),-11.8% [at 46.1 µM],
CC(C)Nc1nc(-c2ccccc2)nnc1-c1ccccc1,-4.5%,
O=C(Nc1ccc([N+](=O)[O-])cc1Cl)c1cc(Cl)ccc1O,,0.708 µM (active)
O=C(Cc1c(F)cccc1Cl)N1CCN(C(=O)c2ccco2)CC1,-8.45% [at 46.1 µM],
Clc1ccc(-c2nnc(-c3ccccc3)c(N3CCSCC3)n2)cc1,-5.45%,
CN(Cc1ccccc1)Cc1c(F)cccc1F,-5.6% [at 46.1 µM],
COC(=O)C1=C(C)NC(=O)/C1=C\c1cc(C)n(-c2ccccc2F)c1C,-7.23% [at 46.1 µM],
Cc1[nH]c2ccccc2c1-c1nc(-c2ccc(Cl)cc2)nnc1-c1ccccc1,-7.98%,
COc1ccc(CNC(=O)c2ccc(C(C)C)cc2)cc1,-15.6% [at 46.1 µM],
CN1CCN(c2nc(-c3ccc(Br)cc3)nnc2-c2ccccc2)CC1,7.73%,

Structure (SMILES),"activity change, negative = inhibition",Potency
O=C(Nc1nc(-c2ccc3ccccc3c2)cs1)C1CCN(S(=O)(=O)c2cccs2)CC1,-32.5%,
FC(F)(F)c1nnc(-c2ccccc2)nc1Oc1ccccc1,-5.97%,
O=C(NCCCNCCCNC(=O)c1ccccn1)c1ccccn1,24.4% [at 46.1 µM],
c1ccc(-c2nnc(-c3ccccc3)c(-c3c[nH]c4ccccc34)n2)cc1,-2.82%,
OCCCNc1nc(-c2ccc(Cl)cc2)nnc1-c1ccc(Br)cc1,1.41%,
CC(/C=C/C(=O)NO)=C\[C@@H](C)C(=O)c1ccc(N(C)C)cc1,,7.94 µM (active)
O=c1cc(N2CCN(c3cccc(Cl)c3)CC2)[nH]c(=O)n1C1CCCCC1,-20.8% [at 46.1 µM],
Clc1ccc(-c2nnc(-c3ccccc3)nc2N2CCSCC2)cc1,5.88%,
Cn1cnc2c(NCc3ccco3)ncnc21,-18.5% [at 46.1 µM],
CCC1=Nc2ccccc2-c2nnc(SC)nc2O1,8.48%,
CCOC(=O)c1c(-c2cccc(C)c2)csc1NC(=O)c1c(-c2ccccc2)noc1C,,0.355 µM (active)
COc1ccc(OC)c(-c2csc(N3CCC(c4ccccc4)CC3)n2)c1,-26.4%,
Brc1ccc(-c2nnc(-c3ccccc3)c(N3CCSCC3)n2)cc1,14.9%,
CCCSc1nnc(Sc2nnnn2-c2ccccc2)s1,,7.08 µM (active)
FC(F)C(F)(F)C1=CC(c2cccs2)=NCCN1,-7.36% [at 46.1 µM],
O=S(=O)(NC1CCCc2ccccc21)c1cnc[nH]1 (stereo not given),-8.82% [at 46.1 µM],
O=C(O)c1cccc(COc2ccc(CO)cc2Cl)c1,,3.16 µM (active)
Cc1nnc(-c2ccccc2)[nH]c1=O,-6.61%,
Cc1ccc(C(=O)Cn2c3c(sc2=N)CCCC3)cc1,,7.94 µM (active)
Nn1c(SCC(=O)NCCC2=CCCCC2)nnc1C1CCCCC1,4.9% [at 46.1 µM],
